Laboratory results from the supplement of paper PMC3334620.
Whole data set: some 33,000 sequences, median “E-score (-0.5 to 0.5)” near -0.016, cut for the highest 2% near 0.32. What follows is part of a selection rich in the highest values, with near analogues and random picks from the rest.

The sequences below were run against T1, Stp1 (UniProt B3LFK1) (assay: PBM E-score (8-mer binding enrichment) (E-score (-0.5 to 0.5)); higher = stronger / more preferred TF binding). Details: protein concentration: 200 nM; construct: GST-full length.
T1 sequence: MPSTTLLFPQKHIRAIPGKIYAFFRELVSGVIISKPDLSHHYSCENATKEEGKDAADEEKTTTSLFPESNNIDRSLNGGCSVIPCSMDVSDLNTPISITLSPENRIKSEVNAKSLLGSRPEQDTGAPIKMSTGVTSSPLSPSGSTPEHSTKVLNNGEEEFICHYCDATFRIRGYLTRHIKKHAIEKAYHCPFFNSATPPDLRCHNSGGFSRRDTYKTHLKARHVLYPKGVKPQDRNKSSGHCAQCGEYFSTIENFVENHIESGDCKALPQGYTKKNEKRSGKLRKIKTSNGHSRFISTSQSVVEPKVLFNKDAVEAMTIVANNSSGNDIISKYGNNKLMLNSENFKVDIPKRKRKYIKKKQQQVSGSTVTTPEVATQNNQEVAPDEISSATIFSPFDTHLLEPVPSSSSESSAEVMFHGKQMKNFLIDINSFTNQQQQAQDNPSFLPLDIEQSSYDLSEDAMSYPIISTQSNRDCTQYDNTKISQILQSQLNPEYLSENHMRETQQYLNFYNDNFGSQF
Experimental: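 Universal 'all 10-mer' protein binding microarrays (Agilent AMADID 015681) probed with GST-tagged S. cerevisiae TFs (full-length or DBD) made by in vitro transcription/translation (PURExpress), about 100-200 nM. Bound TF was detected with fluorescent anti-GST. Each ungapped 8-mer (which stands for itself and its reverse complement) is scored by the PBM enrichment score (E-score), a modified Wilcoxon-Mann-Whitney statistic from -0.5 to +0.5, computed with the Universal PBM Analysis Suite. Scale: above 0.35 generally sequence-specific binding.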

Sequence | PBM E-score
CCGCCGAA | 0.216
CAAGTCGG | -0.0998
ATGAGTAC | 0.0493
ATTACGGA | 0.0935
GCCGTAGC | 0.444
CTGGCGCA | -0.0136
CACTGCCC | -0.071
CGCCAACG | 0.0633
AGCGGGGC | 0.0451
TGGCAACA | 0.195
CGACGGCA | 0.299
CAGCACGA | -0.0106
AAAGCACG | 0.0591
GCCTGGTA | -0.227
CTATCTTA | 0.0702
ACGCGCCG | 0.412
TCGGCTAA | 0.145
ACGCGGGA | 0.0444
CATTGCCC | 0.0291
ACGTCAAC | 0.0286
CTTGCTCC | -0.0209
AAGGCAAG | 0.0628
AACAGCCG | 0.255
GTACGGCA | 0.48
CGTGCGGA | 0.3

Sequence | PBM E-score
ACACGGAT | 0.315
CAGTACGC | -0.111
GTGGCACA | 0.125
GTAGAGTA | 0.0935
GTGCCAAA | 0.119
GGCGCAAA | 0.406
CTGGGGGA | -0.35
AGGTGCGG | 0.189
ATGGTTGC | -0.177
ACACACGG | 0.356
GCCGCCGC | 0.424
CAATACGC | 0.175
CTAAGAGC | -0.0921
CGGGCCAG | -0.159
ACGGCTTA | 0.375
GAGAGCCC | -0.302
AGTATATC | 0.0639
CCCGTCCA | -0.00501
GACACGGC | 0.479
GGGGCAAA | 0.0199
CCGCGTCG | 0.355
AGCTAACC | -0.159
AACGCCGA | 0.292
AAGACGAA | 0.0123
CCTCACCA | -0.0872

Sequence | PBM E-score
TCCAAGCA | 0.0574
AAAGCGCT | 0.16
GAGGCCAA | -0.164
CGACTGCG | -0.098
CGCGCCGA | 0.362
GATGGCGC | 0.145
AGACGCCG | 0.405
AGGCTCTA | 0.15
GCGGCTAA | 0.304
GAATGCCA | 0.134
CACCGTAC | 0.121
CGGACCGA | 0.0676
AGACGGCT | 0.343
CAAGCGGG | -0.168
GAATTCTC | 0.0702
AAGCGCTT | 0.0783
AACAGTCC | -0.215
TCACGGAA | 0.173
GCCGCGGA | 0.343
ACGGCTTC | 0.417
AGGCGGGA | -0.183
AAGCCGTA | 0.398
GGAGATAC | -0.0561
AGCCGCCG | 0.361
AAATAAGG | 0.0174

Sequence | PBM E-score
AGCTGCGA | -0.129
AAAGGCGA | 0.0862
CCTTGCAC | 0.127
CCTGCGAC | -0.287
GGGCATCA | 0.104
CCGTGCTC | 0.261
GAAACCTA | -0.22
GATGGTCC | -0.219
AGGCATCA | 0.215
CGGCGTCA | 0.399
ACGTATAA | 0.113
CGCGGCAG | 0.378
CCCCTTAA | -0.172
AATATGCG | 0.114
AATGCCGA | 0.303
ACGGAGCT | 0.087
AGGCTCAG | -0.0826
ATGAAGAC | 0.0861
AGACGCCC | 0.0951
ACAAGGGA | -0.144
CCTACCTA | -0.0899
AGACTCAG | -0.133
GGCGGGCA | 0.0418
GCTGGTCC | -0.253
GCCGCAAC | 0.366

Sequence | PBM E-score
CACGTGCG | 0.272
CAAGGCAA | 0.264
AAAGGCTT | -0.0867
AGTTCAAT | -0.0607
AGGCGTCG | 0.253
ACACGGGT | 0.202
ATCGCCTC | 0.356
ATGCCGGA | 0.0395
AGGGCGCG | 0.369
CACGGCGG | 0.417
GTCGACTA | 0.157
GTGCTAAC | -0.0443
CCGGCTAC | 0.0509
CATGCACA | 0.0872
ACGCCGAA | 0.21
AATGCCTC | 0.308
TGGGCACA | 0.135
CCGCGCCC | 0.279
CGCACCAC | 0.063
CTTGCTTA | -0.203
TCGGCGCA | 0.243
CCGAACGC | 0.226
ACTCCAGG | -0.175
CATATTCC | -0.14
ACAGGCAC | -0.047

Sequence | PBM E-score
CCGGCACA | 0.106
AGCCGTTG | 0.26
CACGGCAG | 0.428
ACGTTCCG | -0.106
CACGTGGC | 0.213
GGCACCAC | 0.324
CGCCGCCG | 0.402
GAAAGGCC | 0.272
CTAACAGC | 0.0206
AGCGGGAT | 0.0317
GCCGTGAA | 0.361
AACGGGCG | 0.154
CCCGCCGG | -0.213
CCGGCGAC | -0.167
ACCGTGGA | 0.0243
ATCATTCG | 0.119
CGTTGCTC | 0.0478
ACACAAGT | 0.00705
AGAACGGG | -0.129
AATAAGGC | 0.231
AGAACCTA | -0.109
CAGGATTC | -0.173
AGTAGACA | 0.0181
TATAGCGA | -0.151
ACGGCGCA | 0.482

Sequence | PBM E-score
AGCCGTAA | 0.31
ACCAAGGT | 0.0467
CTGCCGCC | 0.226
AAGGCACT | 0.323
GCGCCGCC | 0.454
AAAGCGGG | -0.19
AGGCATGA | -0.0157
GACCAACC | -0.152
GGGCGCAC | -0.0463
ACGTATGC | 0.00677
AACTGGAT | 0.0626
CTTGTGGA | 0.016
TAGGGCGA | 0.178
ATACACTG | 0.0725
CGGCGCGC | 0.475
AACACGGC | 0.449
GTCTCTAA | -0.0881
ATACAGCC | -0.0239
CCGCGTAG | 0.25
TCGCGGCA | 0.346
TAGCCGAA | 0.00682
CTGCCTGA | -0.0731
